# Most compounds without a hit are left out; they make up all but 13% or so of the library.
# UCHL1 block – inhibitors of human UCHL1 deubiquitinase; purified UCHL1, Ub-rhodamine cleavage fluorescence; inhibition, % at 20 µM; actives 0.2% (n = 47,000); AID 1645859
# USP10 block – inhibitors of human USP10 deubiquitinase | Q14694 | purified USP10, Ub-rhodamine fluorescence, 60 min | inhibition, % at 20 µM | actives 1.1% (n = 47,000)
# Target sequence (Q14694 whole entry, looked up): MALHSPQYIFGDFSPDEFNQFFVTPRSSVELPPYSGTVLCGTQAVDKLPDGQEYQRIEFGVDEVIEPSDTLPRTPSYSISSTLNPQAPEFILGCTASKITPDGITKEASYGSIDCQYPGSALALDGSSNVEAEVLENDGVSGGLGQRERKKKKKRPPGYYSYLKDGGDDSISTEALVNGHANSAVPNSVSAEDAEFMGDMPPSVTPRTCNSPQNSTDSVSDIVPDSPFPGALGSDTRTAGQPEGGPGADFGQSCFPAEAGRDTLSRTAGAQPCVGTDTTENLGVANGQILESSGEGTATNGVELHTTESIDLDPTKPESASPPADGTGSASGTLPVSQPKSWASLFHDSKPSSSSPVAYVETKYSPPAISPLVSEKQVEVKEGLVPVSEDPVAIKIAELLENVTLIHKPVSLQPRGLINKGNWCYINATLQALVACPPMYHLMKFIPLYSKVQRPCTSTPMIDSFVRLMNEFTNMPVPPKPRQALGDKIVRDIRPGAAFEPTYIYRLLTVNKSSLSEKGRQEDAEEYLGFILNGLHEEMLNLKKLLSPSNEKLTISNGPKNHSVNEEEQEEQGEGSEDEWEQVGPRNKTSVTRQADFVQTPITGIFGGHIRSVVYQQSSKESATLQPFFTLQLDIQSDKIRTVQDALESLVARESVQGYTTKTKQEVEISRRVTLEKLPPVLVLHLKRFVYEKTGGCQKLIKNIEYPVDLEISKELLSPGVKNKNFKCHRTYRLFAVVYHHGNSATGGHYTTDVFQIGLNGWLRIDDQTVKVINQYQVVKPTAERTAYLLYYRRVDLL
# USP30 block – blocks human USP30 ubiquitin-rhodamine cleavage; Q70CQ3; purified USP30, Ub-rhodamine cleavage fluorescence; inhibition, % at 25 µM; actives 5.3% (n = 47,000); AID 1645860
# USP7 inh – inhibitors of human USP7 deubiquitinase. purified USP7, Ub-rhodamine cleavage fluorescence. inhibition, % at 20 µM. actives 0.3% (n = 47,000). AID 1645854
# USP17 inh – human USP17-like deubiquitinase inhibition; A8MUK1; purified USP17, Ub-rhodamine cleavage fluorescence, 3 h; inhibition, % at 50 µM; actives 6.5% (n = 47,000); AID 1645855
# USP8 inh – inhibitors of human USP8 deubiquitinase; P40818; purified USP8, Ub-rhodamine cleavage fluorescence, 30 min; inhibition, % at 20 µM; actives 4.2% (n = 47,000)
# A number is an active result; 0 = inactive; - = not tested or not shown. Cut-off read from the data, not from the text of the source: active = inhibition above about 30%; inactive = the rest.
SMILES,UCHL1 block,USP10 block,USP30 block,USP7 inh,USP17 inh,USP8 inh
Cc1ccc(-c2nc(CNC(=O)C3CCCC3)no2)cc1,0,0,0,0,-,0
CCOc1ccc(C(=O)Nc2cccc(-c3nc4ccccc4o3)c2)cc1Br,0,0,0,0,0,0
Cc1nc(N2CCCC2)ncc1-c1cc(=O)[nH]c(N2CCC(C)CC2)n1,0,0,0,0,0,0
COC1=CC(=O)c2c(O)c(C)c(CC(C)=O)c(O)c2C1=O,0,0,0,0,63.9,0
Cc1cc(C)c(NC(=O)CSc2nc3nccnc3c(=O)n2Cc2ccccc2Cl)c(C)c1,0,0,0,0,49.2,0
CCN1CCc2c(sc(NC(=O)CSc3ccc(Cl)cc3)c2C(N)=O)C1,0,0,0,0,34.1,0
O=C(C1CCCC1)N1CCC(c2nc3c(nnn3Cc3c(Cl)cccc3Cl)c(=O)[nH]2)CC1,0,0,44,0,0,0
Cc1ccccc1C(=O)Nc1c(-c2ccc3c(c2)OCO3)c(=O)c2ccccc2n1C,0,0,0,0,0,0
COc1ccc(C(=O)Nc2cccn3ncnc23)cc1,0,0,0,0,-,0
CC(Nc1ncnc2sc3c(c12)CCC3)c1ccccn1 (configuration not stated),0,0,0,0,0,0
Cc1cc(NC(=O)Cn2cnc3c(oc4ccccc43)c2=O)no1,0,0,-,0,72,0
COCCn1ccc2nc(C)c(C(=O)Nc3ccc4c(c3)OCCO4)cc2c1=O,0,0,36.3,0,51.0,0
O=C1C(NS(=O)(=O)Cc2cccc(F)c2)CCN1c1ccc(F)cc1 (configuration not stated),0,0,0,0,43,0
O=S(=O)(Nc1ccc(Oc2ccccc2)cc1)c1ccccc1,0,0,64,0,70,34
CCN(CC)C(=O)c1sc(NC(=O)c2cnccn2)c(C#N)c1C,0,0,0,0,0,0
O=C(NCc1ccco1)N1CCc2[nH]nc(-c3ccccc3)c2C1,0,0,0,0,0,0
Cc1ccc(Nc2nc(O)c(CC(=O)Nc3ccccc3C)s2)cc1C,0,36.0,0,0,74.4,90.1
Cc1cccn2c(=O)c3cc(C(=O)NCCCOC(C)C)n(Cc4ccccc4)c3nc12,0,0,0,0,0,0
C/C(=C\Cc1c(O)cc(C)c(C=O)c1O)CC[C@@]1(C)[C@H](C)CCC(=O)[C@@H]1C,0,37,0,0,50,0
O=C(CSc1ncnc2c1oc1ccccc12)NCCc1ccccc1,0,0,36,0,64,0
CCc1nc(-c2cccc(NC(=O)c3ccc(C#N)cc3)c2)no1,0,0,0,0,0,0
CCc1nc2sc3c(SCC(=O)NC(C)CCc4ccccc4)ncnc3c2c2c1COC(C)(C)C2 (configuration not stated),0,0,-,0,0,0
Cn1nc(-c2nc(-c3ccccc3)no2)c2c1CCN(C(=O)C1CC1)C2,0,0,68,0,42,0
CCN1CCN(CCCNC(=O)C2CCCN(c3nc4ncccc4n4cccc34)C2)CC1 (configuration not stated),0,0,0,0,0,0
CCOc1ncccc1C(=O)NC1CCCc2ccccc21 (configuration not stated),0,0,32.4,0,0,0
SMILES,UCHL1 block,USP10 block,USP30 block,USP7 inh,USP17 inh,USP8 inh
COc1ccc(-c2cc3nc(C)cc(Nc4cccc(C)c4)n3n2)cc1OC,0,0,0,0,0,0
CC(=O)c1ccc(NC(=O)CSc2nnc(Cc3ccccc3)n2C2CCCCC2)cc1,0,0,0,0,0,0
O=C(Cn1cncc(-c2nc(-c3ccccc3)cs2)c1=O)NC1CCCC1,0,0,49,0,67,0
Cc1ccc(-n2nnnc2CNC(=O)NCc2ccc(Cl)cc2)cc1,0,0,0,0,0,0
COc1ccc(-c2noc(C3CCCN3C(=O)Nc3ccc(C)cc3C)n2)cc1 (configuration not stated),0,0,33,0,0,0
N#Cc1ccc(Cl)cc1NC(=O)CN1C(=O)c2ccccc2S1(=O)=O,0,0,0,0,0,0
CCc1nnc(C(=O)Nc2ccc(C(=O)NCc3ccc(OC(C)C)cc3)cc2)s1,0,38,0,0,0,0
CCn1c(=O)c2nscc2n(CC(=O)Nc2cccc(C)c2)c1=O,0,0,0,0,0,0
NC(=O)c1cccc(NS(=O)(=O)c2ccccc2)c1,0,0,0,0,0,0
COc1ccc(S(=O)(=O)N2C[C@H]3CN(C(C)C)CC[C@H]32)cc1,0,0,0,0,0,0
O=C(Nc1sc2c(c1-c1nc3ccccc3[nH]1)CCCC2)c1ccccc1[N+](=O)[O-],0,0,0,0,0,31.9
CSc1ccccc1NC(=O)c1ccc(-n2cccn2)nn1,0,0,41.0,0,61.9,0
COc1ccc(-n2nnc(C(=O)N3CCN(c4ccccc4Cl)CC3)n2)cc1,0,0,33,0,0,0
O=C(CSc1ncnc2c1oc1ccccc12)Nc1ccccc1F,0,0,-,0,43,0
CCc1nc(-c2cccc(NC(=O)c3ccc(C#N)cc3F)c2)no1,0,0,0,0,43,0
Fc1ccc(-c2cnc(N3CCOCC3)nc2)cc1,0,0,0,0,0,0
Cc1ccc(-c2n[nH]c3c2C(c2ccccc2F)N(c2ccccc2)C3=O)cc1 (configuration not stated),0,0,55,0,69,71
O=C(NCc1ccc2c(c1)OCO2)c1ccccc1OCc1ccc(F)cc1,0,0,30.8,0,32.5,0
CSc1cccc(C(=O)Nc2ccc(-c3nc4ccccc4[nH]3)cc2)c1,0,0,32,0,63,0
N#C/C(=C/c1ccc(Sc2ccccc2)o1)c1ccccc1,0,0,0,0,0,0
CCCOc1ccc(C2C3=C(CC(C)(C)CC3=O)Nc3ccccc3N2C(=O)c2ccccc2)cc1OC (configuration not stated),0,0,42,0,0,0
COc1ccccc1NC(=O)N1CCCC1c1nc(-c2cccc(Cl)c2)no1 (configuration not stated),0,0,40,0,0,0
Cc1nn(C)c(C)c1CNC(=O)C1CCN(c2nnc3ccc(C(F)(F)F)cn23)CC1,0,0,0,0,0,0
COc1cccc(-c2cc(C(=O)Nc3cccc(C(C)=O)c3)[nH]n2)c1,0,0,0,0,0,0
CN1Cc2c(C(=O)Nc3cccc(F)c3)ncn2-c2ccccc2S1(=O)=O,0,0,0,0,0,0
CC(C)CC1Nc2ccc(C(=O)NCCCN3CCCC3)cc2NC1=O (configuration not stated),0,0,0,0,38.3,84.5
COc1cccc(CC(=O)N2CCC(c3nc4ccccc4cc3C(N)=O)CC2)c1,0,0,0,0,0,0

# Source: PubChem (Buhrlage Lab, Dana-Farber Cancer Institute and Novartis Institutes for BioMedical Research (Cambridge, Mass))
